# The panel holds about 83,000 compounds, 20% with a hit somewhere; the sample as a whole holds those more often.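 Single-dose data. Exposure time 48 hours. Values below 10 considered active.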 Values without a mark were called inactive. Calls of active or inactive are those of the source.
# Experiments:
# Assay in all cases: NCI-60 one-dose screen, 48 h (100 = growth as untreated, 0 = no growth, -100 = all killed)
# Settings in all cases: 10 µM unless noted
# HCT-15 colon = tested on: HCT-15 colon
# HT29 colon = tested on: HT29 colon
# SNB-75 CNS = tested on: SNB-75 CNS
# SNB-19 CNS = tested on: SNB-19 CNS
# U251 CNS = tested on: U251 CNS
# SK-MEL-5 melanoma = tested on: SK-MEL-5 melanoma
# UACC-62 melanoma = tested on: UACC-62 melanoma
# LOX IMVI melanoma = tested on: LOX IMVI melanoma
# SK-MEL-28 melanoma = tested on: SK-MEL-28 melanoma
# PC-3 prostate = tested on: PC-3 prostate
Structure (SMILES),growth (HCT-15 colon),growth (HT29 colon),growth (SNB-75 CNS),growth (SNB-19 CNS),growth (U251 CNS),growth (SK-MEL-5 melanoma),growth (UACC-62 melanoma),growth (LOX IMVI melanoma),growth (SK-MEL-28 melanoma),growth (PC-3 prostate)
O=C(Nc1ccccc1Cl)c1ccc(NC2=C(Cl)C(=O)N(C3CCCCC3)C2=O)cc1,46.5% [30 µM],37.4% [30 µM],38.8% [30 µM],62.1% [30 µM],34.1% [30 µM],54.4% [30 µM],66.2% [30 µM],23.7% [30 µM],56.1% [30 µM],
CCc1c(Nc2ccccc2C)nc(N)[nH]c1=O,98.4%,110%,92.9%,110%,120%,107%,110%,107%,112%,
Cn1cc(-c2nonc2-c2cn(C)c3ccc(F)cc23)c2ccccc21,18.8%,6.32% (active),-17.9% (active),31.6%,23.5%,24.1%,30.4%,34.8%,63.3%,
COc1ccccc1Nc1nc(-c2cc3cccc(C(F)(F)F)c3oc2=O)cs1,16%,3.1% (active),15%,26.7%,9.97% (active),,,17.3%,,21.2%
c1ccc2[nH]c(-c3ccc(Nc4nc(N5CCCC5)nc5[nH]ncc45)cc3)nc2c1,-36.2% (active),-49.1% (active),-79.2% (active),15.5%,-66.1% (active),,,-84.4% (active),,0.946% (active)
NC(=O)c1cc(Br)ccc1NC(=O)/C=C/c1ccccc1,30.9%,13.9%,-7.05% (active),47.2%,28.7%,12.2%,43%,52.1%,42.2%,
COc1ccc(Nc2c3c4c(cccc4[nH]c2=O)C(=O)c2ccccc2-3)cc1,-4.37% (active),-32.1% (active),0.39% (active),25.8%,3.3% (active),-42.3% (active),38.3%,23.9%,71.1%,
Cc1cn2c(/C=C3/C(=O)Nc4c3ccc3ccccc43)c(C(F)(F)F)nc2s1,27%,0.295% (active),-6.4% (active),36.3%,17.5%,24.7%,31.6%,33.6%,58.4%,
O=c1oc2c(C(F)(F)F)cccc2cc1-c1csc(Nc2ccc(OCCF)cc2)n1,17.3%,-11.5% (active),19.3%,27.7%,5.11% (active),,,19.7%,,21%
O=C(CCN1C(=O)/C(=C/c2ccc(Cl)cc2)SC1=S)NCCCN1CCOCC1,98%,105%,92.4%,101%,102%,97.5%,92.4%,99.7%,100%,
CC(=O)Nc1ccc(-n2c(O)c(/C=N/NC(=O)Cc3ccccc3Nc3c(Cl)cccc3Cl)sc2=S)cc1,103%,104%,89.6%,96.4%,90.4%,96.2%,95.4%,84.2%,111%,
CN1CCN=C1c1ccc(NC(=O)c2ccc(C(=O)Nc3ccc(C4=NCCN4C)cc3)cc2)cc1,108%,98.8%,91.2%,92%,93.6%,84.7%,91.8%,94.2%,110%,
N#Cc1cnn(-c2nc3c(Cl)cccc3s2)c1N,91.8%,84.8%,77.7%,94.8%,88%,90.8%,89.2%,81.4%,102%,
C=C1c2nc3ccccc3n2C=C(c2cccc(Cl)c2)N1Cc1ccc(OC)cc1,25.7%,99.1%,16.5%,20.4%,18.4%,-31.1% (active),44.7%,37.2%,67.7%,
Cn1cccc1-c1nc2c3c(ccc2[nH]1)C(=O)c1ccccc1C3=O,82.1%,104%,137%,105%,87.5%,90.4%,80.5%,88.9%,117%,
COc1ccc(-c2cc(Nc3ccnc(N4CCOCC4)n3)on2)cc1,20.3%,9.4% (active),-3.66% (active),39%,23.2%,19.7%,60.5%,51.9%,69.3%,
Cn1ccnc1C(=O)/C=C/c1ccccc1,20.4%,1.12% (active),12.9%,42.2%,25%,15%,43.1%,18.3%,30.1%,
C(=N/Nc1ncc(-c2cc3cc(-c4ccccc4)ccc3o2)s1)/c1cccs1,99.2%,99.6%,100%,99.3%,99.5%,96.8%,90.7%,98.7%,96.1%,
COc1ccc(-n2nc(C)c3c(Nc4ccc(NC(=O)Nc5c(Cl)cccc5Cl)cc4)ncnc32)cc1,72.2%,31.4%,55.9%,79.4%,63.3%,5.92% (active),46.7%,39.1%,81.9%,
Cc1ccc(NC(=O)/C=C/c2ccccc2)c(C(N)=O)c1,33.6%,14.1%,11.3%,40.5%,28.8%,6.05% (active),44.2%,51.2%,33.1%,
C#CCOc1ccc2ncnc(Nc3cccc(CNC(=O)C=C)c3)c2c1,104% [8.25 µM],108% [8.25 µM],88.6% [8.25 µM],98.1% [8.25 µM],94.6% [8.25 µM],96% [8.25 µM],99.6% [8.25 µM],97.3% [8.25 µM],97.5% [8.25 µM],
CCOc1cc2c(cc1OCC)C(c1cc(OC)c(O)cc1Cl)NCC2 (stereo unspecified),86.9%,56.9%,82.2%,103%,84.1%,88.6%,99.8%,89.6%,99.9%,
O=C1NC(=Nc2ccc(O)cc2)S/C1=C\c1cccc(Cl)c1,30.1%,109%,70.9%,73.5%,59.3%,70.6%,80.9%,53.4%,94.7%,
COc1ccc(C(=O)/C=C/c2cccnc2Nc2cc(OC)c(OC)c(OC)c2)cc1,18.1%,15.1%,21.2%,36.3%,13%,43%,50%,-26% (active),71.5%,
Cc1cc(C)nc(SC2=C(Nc3ccc(O)cc3)C(=O)N(Cc3ccccc3)C2=O)n1,89.5% [40 µM],119% [40 µM],89.8% [40 µM],85.1% [40 µM],91.9% [40 µM],82.4% [40 µM],68.4% [40 µM],82.8% [40 µM],112% [40 µM],
CN(C)S(=O)(=O)c1cccc(-c2nc3sc4c(c3c(=O)[nH]2)CCCC4)c1,115%,19.5%,-12.3% (active),53.5%,1.85% (active),77.3%,71.1%,174%,82.2%,
Cn1c(NCCc2ccc(O)c(O)c2)nc2c1c(=O)n(Cc1ccc(Br)cc1)c(=O)n2C,42.7%,96.8%,74.6%,79.8%,82.8%,57.6%,82%,87.9%,82.6%,
Cc1cc2nc(NC(=O)CN3CCN(CCN4C(=O)c5cccc6cccc(c56)C4=O)CC3)sc2cc1C,81.1%,51.8%,77.8%,75.3%,73.2%,77%,83.8%,77.9%,106%,

# Reference: PubChem BioAssay (NCI)
